Experimental findings from PubChem BioAssay AID1259313 (Sanford-Burnham Center for Chemical Genomics, 2017) are described below.

SMILES strings stand for the structures. The whole screen tested about 340,000 compounds, of which about 8,500 (2.5%) were called active. Shown is part of a subset that was picked to be rich in actives. A number with no mark means an inactive call.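 How the source made its calls: active means melting temperature shift of at least 10% of the positive control shift, at one fixed dose; inactive means the rest.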

This assay deals with Glutamate receptor ionotropic, NMDA 3A (GRIN3A) ligand-binding domain. As to the kind of experiment: NR3A LBD thermal stabilization by compounds – biophysical, differential scanning fluorimetry, uHTS, primary screen (AID 1259313). The following applies: at 25 µM, stronger effect = higher value, 0% = protein alone, 100% = glycine-bound protein.
In the case of `Cc1ccc(C(=O)N/N=C/c2cccc3ccccc23)cn1`, the Tm shift relative to glycine control was -0.89%.
Next, `Cc1ccc(NC(=O)CCN2C(=O)c3ccccc3C2=O)cc1C`: -0.19%; `Cc1[nH]nc(-c2ccc(OCc3cnn(-c4ccccc4)c3)cc2O)c1Oc1ccc(Cl)cc1`: 22.7% (active); `COCC(C)N=CC1=C(O)CC(C)(C)CC1=O` (stereo unspecified): 1.32%.
To `CCC/C(O)=C1\C(=O)CC(C)(C)CC1=Nc1ccccc1OC` belongs -0.4%; to `Cc1nc2cc(C(F)(F)F)ccc2n1CCNc1nc(-c2cc(Cl)c(N)c(Cl)c2)cs1`, -2.53%.
Next, `Cc1cc(/C=C2/NC(=O)NC2=O)c(C)n1-c1cccnc1`: -4.95%; `CCOc1ccccc1Oc1cn[nH]c1-c1ccc(OC)cc1O`: -4.92%; `O=C1CSC(c2cccc(F)c2)N1c1ccc(O)cc1` (stereo unspecified): -2.36%.
Regarding `Cn1cccc1C(=O)NC(=O)COC(=O)Cc1coc2ccc3ccccc3c12`, the Tm shift relative to glycine control is 711% (active).
To `Cc1cccc2nc(CNc3ccc(F)cc3)cn12` belongs -1.65%.
To `CC1(C)CC(CNCCC(c2ccc(F)cc2)c2ccco2)CCO1` (stereo unspecified) belongs 0.16%; to `COc1ccc(N2C(=O)C3C(C2=O)C(C(=O)c2ccccc2)N2CCCC32)cc1` (stereo unspecified), -1.47%; to `COc1ccc(NC(=O)c2cn(-c3ccccc3)nc2SC)cc1`, 18.1% (active).
With `Cc1noc(C)c1S(=O)(=O)N(C)Cc1ccccc1`, the Tm shift relative to glycine control was -2.24%.
Turning to `COc1ccc(CCN2CC(C(=O)OCC(=O)NCc3ccccc3Cl)CC2=O)cc1OC` (stereo unspecified), the Tm shift relative to glycine control is -0.25%.
Turning to `COc1ccc(NC(=O)C2=CC(c3ccc(OC)c(OC)c3)=NS(=O)(=O)N2C)cc1`, the Tm shift relative to glycine control was -11.9%.
To `COc1cccc(/C=C2\Sc3ccc(C(=O)NCC4CCCO4)cc3N(C)C2=O)c1` (stereo unspecified) belongs -11.6%.
Next, `O=C(NCc1cccs1)c1ccc(CS(=O)Cc2ccccc2Cl)o1` (stereo unspecified): 0.47%; `Cc1cccc(N=C2NC(=O)/C(=C/c3cn(C)c4ccccc34)S2)c1`: 26.7% (active).
To `CCc1ccc2nc3sc(C(=O)Nc4nnc(CC)s4)c(N)c3cc2c1` belongs 2.24%; to `COc1cc(OC)cc(C(=O)NCC(=O)N2CCCCCCC2)c1`, 3.22%; to `CC1CN(S(=O)(=O)c2ccc(C(=O)Nc3sccc3C(N)=O)cc2)CC(C)O1` (stereo unspecified), -4.29%.
As to `CN(C)S(=O)(=O)c1ccc(C(=O)NCC2(N3CCOCC3)CCCCC2)cc1`, the Tm shift relative to glycine control was -0.34%.
As to `S=c1[nH]nc(-c2ccncc2)n1/N=C/c1ccccc1Cl`, the Tm shift relative to glycine control is -1.38%.
Next, `O=C(/C=C/c1ccc(F)cc1)Nc1cccc(S(=O)(=O)Nc2cccc(C(F)(F)F)c2)c1`: 1.46%.
To `O=C(CN1CCN(S(=O)(=O)c2ccc3ccccc3c2)CC1)NC(=O)NC1CCCCC1` belongs -9.92%.
To `O=C(Nc1ccccc1-c1ccccc1)c1cccs1` belongs -0.76%.
As for `NC1=C([N+](=O)[O-])C(c2ccccc2)C2=C(CCCC2=O)O1` (stereo unspecified), the Tm shift relative to glycine control is -0.34%.
`O=C(CC1C(=O)NCCN1CC(c1ccccc1)c1ccccc1)NCC1CCOCC1` (stereo unspecified): the Tm shift relative to glycine control is 3.8%.
Next, `CCC1([N+](=O)[O-])COC(c2ccc(C)cc2)OC1` (stereo unspecified): -10.1%; `CCCCn1c(N)c(N(CC)C(=O)c2ccccc2C(F)(F)F)c(=O)[nH]c1=O`: -1.66%.
In the case of `COc1cc(NC(=O)COc2ccccc2Cl)ccc1NC(=O)C(C)C`, the Tm shift relative to glycine control was -1.36%.
Next, `Nn1c(SCc2ccccc2)nnc1C1CCCCC1`: 1.23%; `CC(C)NC(=O)c1ccccc1S(=O)c1ccccc1C#N` (stereo unspecified): -0.24%; `C=CCNC(=S)N1CCc2[nH]c3ccccc3c2C1`: -15.2%.
To `O=C(NNc1c2ccccc2nc2ccccc12)c1cc2ccccc2cc1O` belongs 30.2% (active); to `Cc1ccc(-c2cc(C(=O)NN)n[nH]2)o1`, -1.08%.
Next, `CCOc1ccccc1Nc1nnc(SCC(=O)NCC2CCCO2)s1` (stereo unspecified): 5.39%.
With `O=C(NCCNc1ccc([N+](=O)[O-])cc1Cl)c1ccccc1F`, the Tm shift relative to glycine control was -1.3%.
To `O=C(Nc1nnc(COc2ccccc2)s1)Nc1ccccc1F` belongs 1.33%; to `Cc1cc(=O)cc(C)[nH]1`, 13% (active).
To `Cc1cc(C)c2nc(NC(=O)C3CCCO3)sc2c1` (stereo unspecified) belongs -0.2%; to `Cc1ccc(Nc2nc(C)cc(C)c2C(N)=O)cc1`, -2.09%; to `O=C(NCc1ccccc1)c1ccc(S(=O)(=O)Nc2cccc(C(F)(F)F)c2)cc1`, 8.53%.
`O=C(Nc1ccc(S(=O)(=O)N2CCOCC2)cc1)c1ccc2ncsc2c1`: the Tm shift relative to glycine control was 23.1% (active).
For `O=C(Nc1ccc(CSc2ccccc2)cc1)c1ccc(CN2CCOCC2)cc1`, the Tm shift relative to glycine control was -2.35%.
To `Cc1ccc2nc(Nc3ccccc3)cc(C)c2c1` belongs 30.3% (active); to `NNc1nc2c(Cl)cccc2s1`, -0.09%; to `COc1cccc(/C=C/C(=O)Nc2ccc3c(c2)OCCO3)c1`, 2.64%.
`CCOc1ccc2nc(NC(=O)c3cc([N+](=O)[O-])ccc3N3CCOCC3)sc2c1`: the Tm shift relative to glycine control was 17% (active).
To `COc1ccc(NC(=O)NCCN2CCN(c3ccc(C)cc3)CC2)c(Cl)c1` belongs -3.16%; to `COc1ccc(CCNC(=O)COC(=O)Cc2cccc(F)c2)cc1`, 15.5% (active).
Next, `Nc1nnn(CC(=O)N/N=C/c2ccccc2)n1`: -2.09%; `CCOC(=O)C1=C(C)c2ccccc2OC1C(=O)OCC` (stereo unspecified): 0.67%.
For the compound `O=C(CC1(O)C(=O)N(CN2CCOCC2)c2ccccc21)c1ccccc1` (stereo unspecified), the Tm shift relative to glycine control is 27.8% (active).
To `Cc1nn(-c2ccccc2)c2[nH]c(C(F)(F)F)cc(=O)c12` belongs -11.2%; to `COc1cc(OC)c(C(=O)NNC(=O)c2ccc(NS(=O)(=O)c3cccs3)cc2)cc1OC`, 0.08%; to `COc1cc(C(=O)N2C(=O)c3cccc(N)c3C2=O)cc(OC)c1OC`, -1.08%.
Next, `O=C1c2ccccc2NC(c2ccc(-c3cccc(Cl)c3)o2)N1O` (stereo unspecified): -0.47%.
To `O=C1C(=O)N(CCCN2CCOCC2)C(c2ccc([N+](=O)[O-])cc2)/C1=C(\O)c1ccc2c(c1)OCCO2` (stereo unspecified) belongs 0%; to `Cc1ccc(NC(=O)c2cc(-c3ccccc3O)n[nH]2)cc1C`, 26.2% (active); to `COc1ccccc1-c1nnc(NC(=O)c2ccc3ncsc3c2)o1`, -3.33%.
For the compound `Oc1cccc2ccc(/C=C/c3ccc(Br)s3)nc12`, the Tm shift relative to glycine control was 27.9% (active).
Next, `O=C(Nc1ccc2nc3n(c(=O)c2c1)CCCC3)c1ccc(Cl)nc1`: -1.29%.
To `OCCCC1CCCCN1Cc1nc(Cc2ccccc2Cl)no1` (stereo unspecified) belongs 0.08%.
To `O=C(C[C@H]1C[C@H](C(=O)N2CCOCC2)[C@@]2(CCC3CCCC3)c3[nH]c4ccc(Cl)cc4c3CCN2C1=O)NCc1ccco1` belongs 3%; to `Fc1c(F)c(C(F)(F)F)c(F)c(F)c1N1CCN(c2ccc3nnc(C(F)(F)F)n3n2)CC1`, 33.4% (active); to `O=C(Cn1c(-c2ccc(Cl)cc2)noc1=O)N1CCN(c2ccccc2F)CC1`, -0.09%.
For the compound `CCOC(=O)c1cc2cc(-c3c(C(=O)OCC)oc4cc(O)cc(O)c4c3=O)ccc2o1`, the Tm shift relative to glycine control was 22.4% (active).
To `CN(C(=O)Cn1nnc(-c2ccc(F)cc2)n1)C1CCS(=O)(=O)C1` (stereo unspecified) belongs 0.08%.
To `CCOC(=O)CCCCCC(=O)Nc1ccc2c(c1)CC(=O)N([C@@H](C)CO)C[C@H](C)[C@@H](CN(C)Cc1ccccc1)O2` belongs 0.56%.
Next, `O=C(N/N=C/c1ccsc1)c1cc(O)cc(O)c1`: -11.7%.
Consider `CCOC(=O)C1=CN(Cc2ccc(Br)cc2)S(=O)(=O)N(C)C1C` (stereo unspecified), for which the Tm shift relative to glycine control was 16.8% (active).
To `COc1ccccc1NC(=O)c1cc(N2C(=O)C3C4CCC(C4)C3C2=O)ccc1Cl` (stereo unspecified) belongs -3.68%.
Next, `O=C(CSc1ccc([N+](=O)[O-])cn1)Nc1ccc(N2CCOCC2)cc1`: 0.67%; `O=C1c2cccc3cccc(c23)C(=O)N1c1cccc(O)c1`: 3.66%; `CC(Oc1ccc(Cl)cc1Cl)C(=O)/C=C/N(C)C` (stereo unspecified): -0.27%.
For `Cc1ccccc1Nc1nc(N)nc(COC(=O)CCC(=O)c2ccc(F)cc2)n1`, the Tm shift relative to glycine control was -0.42%.
To `Cc1ccc(-c2nn(-c3ccccc3)cc2/C=C2\SC(=S)N(CCCCCC(=O)O)C2=O)o1` belongs -394%; to `COc1ccc(Br)cc1/C=N/Nc1ccc(S(=O)(=O)Nc2ccccc2C(=O)O)cc1[N+](=O)[O-]`, 503% (active).
As to `Cc1ccc2cc(C)c(N3CCN(c4ccc(F)cc4)CC3)nc2c1`, the Tm shift relative to glycine control is 1.71%.
With `COc1ccc(CSc2nnnn2-c2ccc(C(=O)O)cc2)cc1`, the Tm shift relative to glycine control is 3.65%.
To `CCOc1ccc2nc(C(=O)N3CCCC(C)C3)sc2c1` (stereo unspecified) belongs 3.03%.
Next, `CCOc1ccc(NC(=O)CC2C(=O)N(c3ccccc3)C(=O)N2CCOC)cc1` (stereo unspecified): -0.16%.
Regarding `C[C@@H](C(=O)N1CCNCC1)n1cc(CCC(=O)O)nn1`, the Tm shift relative to glycine control is 1.39%.
To `Cc1cccc(NC(=O)CCn2c(=O)oc3ccccc32)c1` belongs -0.8%; to `CCOC(=O)c1cc2c(=O)[nH]c(C(Cl)(Cl)Cl)nc2o1`, 5.2%.
As to `C=CCNC(=O)c1ccccc1NC(=O)c1ccc(Cl)c(S(=O)(=O)Nc2cccc(C)c2C)c1`, the Tm shift relative to glycine control is 16% (active).
To `CCC[C@@H]1C[C@@]1(CCC)[C@@H](NC(=O)c1ccccc1)c1ccc(C(=O)OC)cc1` belongs -0.95%; to `Cc1c(NS(=O)(=O)c2cccc(C(=O)Nc3ccc(SC(F)F)cc3)c2)c(=O)n(-c2ccccc2)n1C`, -4.82%.
As to `Cc1ccc(S(=O)(=O)N2CCN(C(=O)c3cc(S(=O)(=O)N4CCOCC4)ccc3F)CC2)cc1`, the Tm shift relative to glycine control was -1.16%.
To `O=C1NC(c2ccccc2)Cc2ccncc21` (stereo unspecified) belongs 0.42%; to `COc1ccc(C(=O)Nc2ccc(S(=O)(=O)NC(C)C)cc2)cc1`, 14% (active).
Next, `O=C1OCCN1C(=O)[C@H]1[C@H](c2ccccc2)C(c2ccc(F)cc2)=NN1c1ccccc1`: -6.51%; `Cc1ccc(-c2nnc(CN3CCN(C)CC3)o2)cc1`: 0.59%; `COc1ccc(S(=O)(=O)N(C)C[C@H]2Oc3c(NC(=O)Nc4ccc5c(c4)OCO5)cccc3C(=O)N([C@H](C)CO)C[C@@H]2C)cc1`: -34%.
Consider `O=[N+]([O-])c1cccc(/C=N/Nc2ncc(Br)cn2)c1`, for which the Tm shift relative to glycine control is -2.79%.
To `Cc1c(NC(=O)c2cc(-c3ccc(Cl)s3)nc3ccccc23)c(=O)n(-c2ccccc2)n1C` belongs 1.05%.
To `O=C(Cn1cc(/C=N/NC(=O)c2cccc(C(F)(F)F)c2)c2ccccc21)Nc1ccc(F)cc1` belongs 15.8% (active).
To `CCOc1cc(/C=C(/C#N)c2ccc(Cl)cc2)cc(Cl)c1OCC(=O)O` belongs -1.37%.
For `CCOC(=O)C1CCN(Cc2ccc(-c3ccccc3)cc2)CC1`, the Tm shift relative to glycine control was -0.95%.
Next, `O=S(=O)(Nc1ncnc2sccc12)c1cccc(F)c1`: -0.96%; `CCOC(=O)C(=Cc1ccccc1OC)C(=O)OCC`: 0.09%.
To `CC(C)c1nnc(NC(=O)C2CC(=O)N(CCc3ccc(F)cc3)C2)s1` (stereo unspecified) belongs -0.27%; to `N#CCOc1ccc(C2=NO[C@@H]3[C@@H]4C[C@@H]([C@H]5C(=O)N(c6ccc7c(c6)OCO7)C(=O)[C@@H]45)[C@H]23)cc1`, -1.3%.
Next, `COC(=O)c1ccc(NC(=O)c2ccco2)cc1`: 21.7% (active); `O=C(NCc1ccccn1)Nc1ccc(Cl)cc1`: -1.47%.
As for `O=[N+]([O-])c1ccc(N=NNc2ccc([N+](=O)[O-])cc2)cc1`, the Tm shift relative to glycine control was 4.69%.
To `CCCn1nc(C(=O)Nc2ccc3nc(C)sc3c2)c2ccccc2c1=O` belongs -1.69%; to `O=C(CN1CCOc2ccccc21)N1CCC(Cc2ccccc2)CC1`, -1.44%.
